Screening results: PubChem, National Center for Advancing Translational Sciences (NCATS)
Shown are actives, neighbours in structure and some others; about 4.7% of the full set was active somewhere.
D1 PAM – enhances dopamine response at the human D1 receptor; P21728; HEK293 TREx D1 cells, calcium flux, dopamine EC20 potentiation; potentiation, % at 10 µM; actives 0.036% (n = 360,000); in the data active means potentiation above about 30%; further: 0% is about no effect
D1 antag – antagonists of human D1 dopamine receptor. P21728. HEK293 TREx D1 cells, calcium flux, dopamine EC80; active compounds read low. activity change, negative = inhibition, % at 10 µM. actives 3.2% (n = 360,000). AID 504652; in the data active means activity change below about -30%; further: on the % scale 0 is the no-effect control and ±100 the full control effect
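Antagonism measured as reduced calcium response to an EC80 dopamine addition following 180 s compound pre-read; cells were inducible HEK293 Trex D1 plated overnight at 30 C, read kinetically at 1 cycle/sec.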
TRHR agonist – agonists of human TRH receptor; P34981; TRHR cells, calcium flux fluo-8, FDSS agonist mode; activation, % at 2 µM; actives 0.18% (n = 360,000); further: 0% is about no effect
Target sequence (P34981 whole entry, looked up): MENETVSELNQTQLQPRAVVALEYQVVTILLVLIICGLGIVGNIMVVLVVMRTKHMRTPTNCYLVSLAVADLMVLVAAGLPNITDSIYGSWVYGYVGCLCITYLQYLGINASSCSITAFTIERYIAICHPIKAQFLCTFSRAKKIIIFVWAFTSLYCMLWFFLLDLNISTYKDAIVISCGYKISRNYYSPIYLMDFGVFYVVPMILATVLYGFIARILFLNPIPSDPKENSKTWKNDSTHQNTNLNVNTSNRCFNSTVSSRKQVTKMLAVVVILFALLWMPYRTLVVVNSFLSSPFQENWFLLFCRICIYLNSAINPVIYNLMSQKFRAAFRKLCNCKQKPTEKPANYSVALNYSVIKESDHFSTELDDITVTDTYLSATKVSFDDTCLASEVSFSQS
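In this calcium-flux screen, cells bearing human TRHR are dye-loaded with fluo-8, baselined for 10 cycles, then exposed to library compounds; positive kinetic calcium responses during the agonist phase mark hits, with TRH as control.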
D1 ag – agonists of human D1 dopamine receptor. P21728. HEK293 T-REx D1 cells, calcium flux, agonist mode. activation, % at 2 µM. actives 1% (n = 360,000); further: 0% is about no effect
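Tetracycline-induced HEK293 TREx D1 cells, force-coupled to calcium signalling, were dye-loaded with a no-wash calcium kit. Compound was pin-added after a 10 s baseline. Fluorescence was read kinetically at 1 cycle/s for 180 s, with calcium rises flagged as agonism.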
TRHR enhancer – allosterically enhances the human TRH receptor | P34981 | TRHR cells, fluo-8 calcium fluorescence, EC20 TRH enhancement | enhancement, % at 2 µM | actives 0.66% (n = 360,000); in the data active means enhancement above about 30%; further: 0% is about no effect
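TRHR-expressing cells loaded with fluo-8 calcium dye were read kinetically (ex 480/em 530) during compound addition, then stimulated with an EC20 of TRH (10 nM final). Enhancement of the Gq-mediated intracellular calcium response was scored.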
Active calls of the source: *; . = no result given. Unless noted, no stated cut-off is given here; in the data, active means activation above about 30%; inactive means the rest.

SMILES	D1 PAM	D1 antag	TRHR agonist	D1 ag	TRHR enhancer
CC1CCN(C(=O)c2ccc(NS(=O)(=O)c3cccc4cccnc34)cc2)CC1	3.0	6.8	-0.7	3.3	2.0
CN(CC(=O)Nc1ccc(S(=O)(=O)N2CCCC2)cc1)Cc1c(F)cccc1Cl	-3.6	-32.3*	-0.4	10.5	-4.8
CCN(CC)CCNC(=O)C1CCN(S(=O)(=O)c2c(C)noc2/C=C/c2ccccc2F)CC1	-1.1	-11.4	2.1	15.8	-2.3
Cc1[nH]c(C)c(S(=O)(=O)N(Cc2ccccc2)C(C)C)c1C(=O)N1CCCC1	5.3	-34.4*	0.1	1.5	-1.7
O=C(NC1CCN(Cc2ccccc2)CC1)C1CCCN(S(=O)(=O)c2cccc3nonc23)C1 (centres undefined)	-2.9	-14.5	-0.2	15.3	36.5*
CC(=O)N(C1=C(O)c2ccccc2C(=O)C1=O)C1CCCCC1	-1.1	-38.5*	0.4	0.3	-9.0
CCOc1ccccc1CNC(=O)c1cc2oc3ccccc3c2n1CC	-6.3	-42.8*	0.5	1.1	-3.5
COc1ccccc1OCC(=O)N(Cc1nc(-c2ccc(Cl)cc2)no1)C(C)C	-4.8	-35.3*	-0.4	1.2	0.1
COc1ccc(S(=O)(=O)N2CCN(Cc3cccc(Cl)c3)CC2)cc1	-2.0	-38.6*	0.3	1.1	-0.9
Cc1cccc(-c2nn3c(=O)cc(CN4CCN(S(=O)(=O)c5ccc(Cl)cc5)CC4)nc3s2)c1	1.8	-10.4	-0.1	1.0	-8.6
Cc1ccccc1NC(=O)c1ccc(CN2CC(=O)N3CCCCC3C2=O)cc1 (centres undefined)	-2.1	-37.4*	0.1	2.5	1.6
O=[N+]([O-])c1ccc2[nH]ncc2c1	-8.8	-43.5*	0.7	4.4	3.6
CC(C)CCN1C(=O)N(c2ccccc2)C(=O)C1CC(=O)Nc1ccc(Cl)cc1 (centres undefined)	-5.0	-26.7	-0.2	4.7	0.0
O=C(COC(=O)c1cccc(S(=O)(=O)N2CCCCCC2)c1)Nc1ccccc1	8.2	19.1	1.0	5.7	-1.1
O=C(CCN1CCC(c2ccc(Cl)s2)=N1)c1ccc(Cl)s1	-3.5	7.0	2.1	40.0*	-6.1
C=CCN(C(=O)c1cccc(N2C(=O)C3CC=CC(C)C3C2=O)c1)c1ccccc1 (centres undefined)	-7.4	3.8	1.7	5.3	4.3
CCc1cc2c(cc3c(=O)n(CCCC(=O)NCc4ccccc4Cl)nc(CC)n32)s1	-8.2	-15.9	0.3	0.8	1.9
Cn1c2cc(S(C)(=O)=O)sc2c2cnn(Cc3ccccc3F)c(=O)c21	17.6	-23.9	-0.3	7.2	1.2
Cc1n[nH]c(=S)c2nn(-c3ccccc3)c(C)c12	-8.9	-32.7*	-0.6	0.5	-0.7
CCN1CCN(S(=O)(=O)c2ccc(Cl)c(C(=O)Nc3ccccc3N3CCOCC3)c2)CC1	-4.3	-3.0	-0.5	1.7	9.0
CCOc1cc([C@@H]2C[C@H]3CN(c4ccccc4)C(=O)[C@]34CCCN24)ccc1OC	2.6	-4.9	-0.1	-0.9	4.8
Cc1ccc(CN(Cc2ccco2)S(=O)(=O)c2ccc(S(=O)(=O)NCC3CCCO3)cc2)cc1 (centres undefined)	-3.5	-35.6*	0.1	23.4	-1.2
CCOC(=O)c1cc(-c2ccccc2)n(CCCC(=O)Nc2ccc(C)cc2C)c1C	-6.2	-17.5	0.8	6.0	2.3
COc1ccc(NC(=O)CSc2nc(-c3ccccc3)nc3c2Cc2c(CO)cnc(C)c2O3)cc1Cl	-3.8	-4.0	0.6	2.0	1.1
CC(C)c1nc(NCC2CCCO2)c(C#N)c2c1COC(C)(C)C2 (centres undefined)	-9.2	6.6	0.9	2.4	1.9
SMILES	D1 PAM	D1 antag	TRHR agonist	D1 ag	TRHR enhancer
O=c1[nH]cnc2sc3c(c12)CCC3	-3.5	12.8	0.2	2.2	33.2*
CCCNC(=S)N1CCN(c2nc(-c3ccc(C)cc3)cs2)CC1	-4.8	-35.0*	-0.2	6.7	23.8
COc1cccc(NC(=S)N(CCCN2CCC(C)CC2)Cc2cccs2)c1	0.1	-7.4	0.0	4.4	30.3*
CCOC(=O)N1CCc2c(sc(NCc3cccc(F)c3)c2C(=O)Nc2ccc(OC)cc2OC)C1	1.6	-5.6	-0.2	-0.2	-0.3
CC(C)(C)CN1CCN(Cc2cc3ccccc3[nH]2)CC1CCO (centres undefined)	-7.0	16.7	0.2	2.5	1.9
COc1ccc(CNC(=O)CC2Sc3ccccc3NC2=O)cc1 (centres undefined)	-0.1	-9.0	0.2	5.0	-4.1
Cc1ccc2cc(CN(C(=O)c3cccc(Cl)c3)c3ccccc3)c(=O)[nH]c2c1	7.0	4.5	-0.4	3.6	-8.1
COc1ccc(CN2CCN(Cc3c[nH]c4ccccc34)CC2CCO)c(F)c1 (centres undefined)	-10.7	-36.2*	1.3	14.8	1.0
CCS(=O)(=O)N1CC(=O)N(c2ccc(C)c(C)c2)C(C)(C(=O)NC2CCCCC2)C1 (centres undefined)	0.8	-20.2	-0.2	-2.5	42.3*
COC(=O)c1ccc(Cn2c(SCc3cccc(C)c3)nc3ccncc32)cc1	2.0	-32.5*	-0.3	52.1*	-2.0
COc1cc(-c2nc(SCC(=O)Nc3ccc(C)cc3)c(-c3ccc(F)cc3)[nH]2)cc(OC)c1OC	-4.8	-34.8*	-1.3	3.8	5.7
CCOC(=O)/C(=C\C=C1/Sc2cc(OCC)c(OCC)cc2N1CC)C(C)=O	2.4	-43.4*	159.5*	329.2*	19.3
O=c1oc2c(CN3CCCCCC3)c(O)ccc2cc1-c1nc2ccccc2[nH]1	3.0	-6.2	7.4	240.7*	8.3
O=C1/C(=C\c2ccco2)SC(=S)N1c1ccc(O)cc1	-2.2	-31.2*	0.2	3.0	2.6
Cc1ccc(C)c(NC(=O)CSc2ccc(-c3cccs3)nn2)c1	-7.5	-80.9*	-0.2	0.6	21.8
Cc1[nH]c(=S)c(C#N)c(C)c1Cc1ccc(Cl)cc1Cl	-5.0	-50.8*	0.4	0.3	-0.5
C/C(=N\NC(=O)c1ccc(O)cc1)c1ccc(N2CCOCC2)cc1	-4.6	-21.5	-0.1	2.4	-0.3
CCN1CCN(S(=O)(=O)c2ccc(Cl)c(C(=O)Nc3cc(Cl)ccc3N3CCOCC3)c2)CC1	-8.4	-40.4*	0.1	4.5	-9.9
C=CCOc1cccc(C2/C(=C(\O)c3ccc(F)cc3)C(=O)C(=O)N2CCN(C)C)c1 (centres undefined)	-5.2	-52.7*	-0.3	-0.5	-2.9
CCOc1ccc(OCC)c(NC(=O)CCc2nc3cccnc3n2-c2ccccc2)c1	-0.8	-9.1	-1.4	2.4	5.1
Cc1cc(-c2ccc(C)c(S(=O)(=O)NCCCN3CCCCCC3)c2)on1	9.3	1.9	0.7	0.4	12.1
Cc1ccc(C(=O)N/C(=C/c2cccs2)C(=O)N2CCCCCC2)cc1	-11.1	-7.3	-0.2	0.4	6.4
